# High-throughput results from PubChem.
# Hits are enriched below; roughly 11% of the tested compounds scored in any of these assays.
# AMA1-RON2 inh: AMA1-RON2 (P. falciparum) interaction inhibition; 0.2% of 360,000 active; AID 720542; Potency, µM (titrated, usually from 58.2 µM), hits mostly inhibitors; AlphaScreen AMA1-biotinylated RON2 peptide binding; note: nearly all actives have a fitted effect of over 45% in size
#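 AMA1 (3D7) with his tag at 25 nM final met compounds first, then biotinylated RON2 peptide at 25 nM; detection used donor plus acceptor beads, 10 µg/mL apiece, read by AlphaScreen after 30 min at room temperature.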
# Pf growth 96h: P. falciparum growth inhibition at 96 hour, primary screen for plastid delayed-death inhibitors. Potency, µM (titrated, usually from 28.7 µM), actives largely listed as inhibitors. 6.9% of 320,000 active. AID 504834. P. falciparum luciferase reporter growth, 96 h
#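 Readout is luminescence from an integrated firefly luciferase in P. falciparum. Red cells, 2% hematocrit and 0.05% parasitemia final, were cultured with compound through two parasite generations (96 hours) at 37 C, 5% CO2.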
# NS1 inh: influenza NS1 inhibition; Potency, µM (series often up to 46.1 µM); 0.4% of 270,000 active; calls by dose curve; note: actives are rising curves; nearly all actives have a fitted effect of over 50% in size
#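 OD600 was taken as the measure of yeast growth restored by compound in an NS1-expressing S. cerevisiae strain. Cells had been washed out of glucose medium and diluted 1:100 into galactose -URA medium, pH 6.0.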
# Sm TGR inh: S. mansoni TGR enzyme inhibition; Q962Y6; purified TGR, DTNB reduction, TNB absorbance 405 nm; Potency, µM (titrated, usually from 114 µM), hits mostly inhibitors; 3% of 360,000 active; note: nearly all actives have a fitted effect of over 60% in size
#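 First, TGR (20 nM dispensed) and NADPH were mixed with compound. Second, a 15 min room-temperature incubation followed. Third, further NADPH and then DTNB were added to start the reaction. Finally, TNB absorbance was monitored kinetically.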
# Pf growth 48h: P. falciparum growth inhibition at 48 hours (one generation). 5.9% of 310,000 active. Potency, µM (titrated, usually from 28.7 µM), most hits filed as inhibitors. P. falciparum luciferase growth in erythrocytes, 48 h
#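 Luciferase-expressing parasites in RBCs, 2% Hct / 0.1% parasitemia final; RPMI 1640 + 0.5% Albumax; 37 C, 5% CO2, one generation; luminescence read-out, lower signal = inhibition.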
# Numbers stand for hits; - = inactive; ? = inconclusive; . = no result given; [ ] = remark or other dose. Unless noted, calls come from the whole dose curve; as a rule, active = well fitted curve in the direction sought with a large enough effect; inconclusive = small, poorly fitted or top-dose-only effect, or another doubt; inactive = no such curve, though single readings can be large; an effect the other way counts as inactive or inconclusive.
SMILES,AMA1-RON2 inh,Pf growth 96h,NS1 inh,Sm TGR inh,Pf growth 48h
Cc1cc(NC(=O)CSc2nc(-c3cccs3)cc(C(F)(F)F)n2)no1,-,1.9µM,-,-,?
O=C(CN1CCOCC1)N1CCN(S(=O)(=O)c2ccccc2)C1c1ccccc1 (stereo unspecified),-,?,-,-,-
CCN(CC)CCNC(=O)c1ccc2c(c1)N(Cc1ccccc1)C(=O)c1ccccc1S2=O (stereo unspecified),.,.,.,-,.
COC(=O)c1c(NC(C)=O)sc(C(=O)Nc2ccccc2F)c1C,-,-,-,.,-
COc1cccc(-c2nc(CS(=O)(=O)CC(=O)NC3CCCC3)c(C)o2)c1,-,-,-,44.7µM,-
CC(C)c1ccc(S(=O)(=O)N2CCN(C(=O)c3cc(-c4ccccc4)n[nH]3)CC2)cc1,-,-,-,-,?
Cn1cccc1/C=C1\Cc2ccccc2C1=O,-,-,.,-,-
CCOC(=O)c1c(C)n(C)c2ccc(O)c(CN3CCCCC3)c12,-,.,-,-,?
O=C(Nc1cccc(C(F)(F)F)c1)c1c(O)c2ccccc2[nH]c1=O,-,14.7µM,-,-,-
O=C(/C=C/c1ccc([N+](=O)[O-])cc1)N(c1ccccn1)C1CCCCC1,-,?,.,?,?
O=C(/C=C/c1ccco1)NC(=S)Nc1ccc(Cl)cn1,-,.,-,35µM,-
O=C(OCc1ccc(F)cc1)c1cc(S(=O)(=O)N2CCCCC2)ccc1N1CCOCC1,-,?,.,-,-
Cc1nn(Cc2ccccc2)c(C)c1NC(=O)CSc1n[nH]c(C)c1[N+](=O)[O-],-,-,-,-,?
COC(=O)c1sccc1NC(=O)Nc1ccccc1F,-,9.3µM,-,-,-
O=C(NCc1ccccc1Cl)c1cc2c(s1)CS(=O)(=O)C2,-,-,-,-,-
CCN(CC)CCN1C(=O)c2oc3ccccc3c(=O)c2C1c1ccc(C)cc1 (stereo unspecified),-,2.62µM,-,-,3.29µM
CCN=C1SC(C(=O)Nc2ccccc2)CC(=O)N1CC (stereo unspecified),-,.,-,-,-
CC(=O)c1ccc(NC(=O)Cn2c(=O)cc(C)c3c(C)nn(-c4cccc(F)c4)c32)cc1,.,.,.,-,.
CCN(CC)N=Nc1ccc(S(=O)(=O)Nc2c(C)n(C)n(-c3ccccc3)c2=O)cc1,-,-,-,-,-
S=C(Nc1cccnc1)Nc1cccc2cnccc12,-,-,.,45µM,-
CC1CCCCN1Cc1ccc(N)cc1 (stereo unspecified),-,0.1µM,-,-,-
CC(Oc1ccc(Br)cc1)C(=O)Nc1cc(S(=O)(=O)N2CCOCC2)ccc1N1CCCC1 (stereo unspecified),-,13µM,.,-,?
CCOC(=O)C1=C(Cc2ccc(OC)cc2)C(=O)c2ccccc2C1=O,?,.,-,14µM,4.7µM
O=C1OC(c2ccc(Br)cc2)=N/C1=C\c1ccco1,-,-,.,-,-
O=C1/C(=C\c2ccc(O)cc2)SC(=S)N1c1cccnc1,-,-,-,-,-
SMILES,AMA1-RON2 inh,Pf growth 96h,NS1 inh,Sm TGR inh,Pf growth 48h
Cc1ccc(NC(=O)c2cnn3c(C(F)F)cc(-c4ccccc4)nc23)c(C)c1,.,.,.,-,.
Cc1ccc(C)c(SCC(=O)Nc2oc(C)c3c(C)n[nH]c(=O)c23)c1,-,-,.,-,-
Cc1cccc(NS(=O)(=O)c2ccc3c(c2)CCN3C(=O)C2CCC2)c1,.,.,.,-,.
O=C(O)CSc1c2c(nc3cc(C(=O)Nc4ccc(F)c(Cl)c4)ccc13)CCCC2,-,1.04µM,-,-,-
Cc1c(C(=O)NC(=S)Nc2ccccc2N2CCCC2)cccc1[N+](=O)[O-],-[2.32 µM],?,-,-,15µM
Cc1nn2c(NCCCN(C)C)c3c(nc2c1-c1ccccc1)CCCC3,-,8.3µM,-,-,15µM
C#CCOCCOCCOCCNc1nc(N2CCOCC2)nc(N2CCN(C(=O)[C@H]([C@@H](C)CC)n3cc(CCCN=C(N)N)nn3)CC2)n1,-,?,-,-,-
Cc1ccc2c(CN3CCC(C)CC3)cc(=O)oc2c1C,-,?,-,-,?
Cc1ccc2nc(SCC(=O)Nc3nonc3C)[nH]c2c1,-,-,-,-,-
CC1CC(C)CN(CCOc2ccccc2-c2ccccc2)C1 (stereo unspecified),-,10µM,-,-,?
CC1CCCCC1NC(=O)/C(C#N)=C/c1ccc(F)c(F)c1 (stereo unspecified),-,?,-,-,11.7µM
Cc1ccc(-c2cc(C(F)F)n3ncc(C(=O)Nc4c(C)nn(Cc5c(Cl)cccc5Cl)c4C)c3n2)cc1,-,2.3µM,?,-,?
O=C(c1noc2c1CCc1ccccc1-2)N1CCCc2ccccc21,-,.,-,-,3.3µM
Cc1ccc(Cc2cnc(N3C(=N)SC(c4ccccc4)C3=O)s2)cc1 (stereo unspecified),-,9.28µM,-,-,-
C[C@H](CO)N1C[C@H](C)[C@@H](CN(C)S(=O)(=O)c2ccc(Oc3ccccc3)cc2)OCc2cnnn2CCCC1=O,-,.,.,.,.
Cc1ccc(CNc2ccc3c(c2)OCO3)cc1,?,-,2.82µM,44.7µM,?
O=C(Nc1cccc(F)c1)N1CC=C(c2ccc(Cl)cc2)CC1,-,5.9µM,-,-,.
Cc1nn(-c2ccccc2)c2sc(C(=O)N(CC(=O)NC3CCCC3)Cc3ccco3)cc12,-,?,-,-,11.7µM
COc1ccc(/C=C/C(=O)c2ccccc2O)cc1,-,-,-,-,-
CN1CCN(C(=O)CN(C2CCCCC2)S(=O)(=O)c2ccc(Br)cc2)CC1,-,-,-,-,-
CCn1c(NC(=O)Nc2cccc(C)c2C)cc2sccc21,-,13µM,-,-,.
NC(=O)C1CCN(C(=O)c2cc(-c3ccc(Cl)s3)nc3ccccc23)CC1,-,.,.,.,.
Cc1ccccc1[C@@]1(C)ON(c2ccccc2C(F)(F)F)C1=O,-,1µM,.,-,1.7µM
CCc1ccc(NC(=S)N2CCCCCCC2)cc1,-,-,.,-,-
COc1ccc(NC(=O)C2=C(C)Nc3nc(SCc4ccccc4C)nn3C2c2cc(OC)c(O)c(OC)c2)cc1 (stereo unspecified),.,.,.,-,.
NC(N)=N/N=C/c1ccc(OCc2ccc(Cl)cc2)cc1,-,2.3µM,-,-,0.33µM
Oc1nc(Nc2cccc(Cl)c2)sc1/C=C1\C=Nc2ccccc21,-,?,-,-,-
COc1ccc(-c2cc(Cl)cc3c(=O)c4ccccc4n(C)c23)cc1F,-,-,-,-,-
O=C(NCC1CCCO1)c1cc(S(=O)(=O)N2CCCCC2)ccc1Cl (stereo unspecified),-,-,.,2.8µM,-
